A selection: hits, their analogues and other compounds. The true share with any hit is near 6.4%.
VP16 counter = Gal4-VP16 reporter inhibition counter-screen; Drosophila S2 Gal4-VP16 UAS-luciferase, luminescence, 20 h; Potency, µM (series often up to 53.6 µM), most hits filed as inhibitors; actives 3.5% (n = 310,000); AID 2546;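 further: Gal4-VP16 expression switched on by copper sulfate through the metallothionein promoter; nearly all actives have a fitted effect of over 50% in size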
RORg inh = blocks mouse ROR gamma transcriptional activity | Drosophila S2 Gal4-RORgamma UAS-luciferase reporter, 20 h | actives 5.4% (n = 310,000) | P51450 | Potency, µM (doses to about 53.6 µM), most hits filed as inhibitors | AID 2551; further: nearly all actives have a fitted effect of over 60% in size
Target sequence (P51450 whole entry, looked up, the tested form may be a part): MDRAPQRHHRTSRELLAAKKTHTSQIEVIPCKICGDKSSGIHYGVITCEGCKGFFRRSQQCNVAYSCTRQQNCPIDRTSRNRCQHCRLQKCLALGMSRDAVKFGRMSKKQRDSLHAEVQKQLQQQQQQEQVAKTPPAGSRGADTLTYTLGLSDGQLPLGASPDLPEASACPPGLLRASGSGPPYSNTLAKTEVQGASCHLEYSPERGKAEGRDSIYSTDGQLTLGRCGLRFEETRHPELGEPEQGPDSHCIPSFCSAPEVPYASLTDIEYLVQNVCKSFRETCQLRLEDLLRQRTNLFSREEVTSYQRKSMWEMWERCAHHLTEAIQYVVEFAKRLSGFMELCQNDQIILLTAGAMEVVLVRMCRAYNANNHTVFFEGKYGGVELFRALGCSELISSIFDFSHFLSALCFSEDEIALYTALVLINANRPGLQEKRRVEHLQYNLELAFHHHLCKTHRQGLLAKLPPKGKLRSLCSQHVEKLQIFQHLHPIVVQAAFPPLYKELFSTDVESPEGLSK
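ROR gamma transcriptional activity was tracked as Gal4-UAS luciferase output in stably transfected Drosophila Schneider cells, with compound added 1 hr before 700 uM copper sulfate induction and a 20 hr ambient-temperature incubation.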
KinaseGlo FLuc = counter-screen: inhibitors of Kinase-Glo firefly luciferase | Kinase-Glo luciferase, ATP luminescence, 8 min | Q27757 | actives 0.28% (n = 200,000) | Potency, µM (titrated, usually from 38.3 µM), actives largely listed as inhibitors; further: nearly all actives have a fitted effect of over 60% in size
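Substrate mix (final 50 mM imidazole pH 7.2, 50 mM KCl, 7 mM MgCl2, 10 uM ATP, 0.01% Tween 20, 0.05% BSA) plus pin-tool compound, then Kinase-Glo detection mix; 8 min ambient, luminescence read.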
Large screens that a line does not name were inactive. The call rests on the fitted dose curve; in most records, active means well fitted curve in the direction sought with a large enough effect; inconclusive means small, poorly fitted or top-dose-only effect, or another doubt; inactive means no such curve, though single readings can be large; an effect the other way counts as inactive or inconclusive.

COc1ccc2nc(NC(=O)c3sc4nc(C)cc(C)c4c3N)sc2c1	VP16 counter inconclusive, RORg inh 0.0398µM (no result: KinaseGlo FLuc)
O=C(Nc1ccccc1)N1CCc2ccccc21	KinaseGlo FLuc inconclusive
COc1cccc(-c2nnc(NC(=O)c3ccc(Cl)s3)o2)c1	VP16 counter 0.22µM, RORg inh 0.25µM
CCOC(=O)c1cccc(NC(=O)CCc2nc(-c3ccc(C)cc3)no2)c1	RORg inh 3.16µM
C=C1CCN(C(Cc2ccccc2)C(=O)O)S(=O)(=O)c2ccccc21 (centres undefined)	none (no result: KinaseGlo FLuc)
CCNc1nc(C23CC4CC(CC(C4)C2)C3)cs1	VP16 counter inconclusive, RORg inh 10µM
O=c1c(-n2cncn2)c[nH]n1-c1cccc(Cl)n1	none
CC(=O)O[C@@H]1[C@@H](O)CN[C@@H]1Cc1ccccc1	VP16 counter 0.28µM, RORg inh 0.5µM (no result: KinaseGlo FLuc)
CCN(C(=O)COC(=O)CNC(=O)c1ccc2ccccc2c1)C1CCS(=O)(=O)C1 (centres undefined)	none
O=C1NC(=S)N/C1=C/c1cccnc1	RORg inh 13µM (no result: KinaseGlo FLuc)
CCCCNc1c2c(nc3c(-c4ccccc4)c(C)nn13)CCC2	none
O=C(CCNC(=O)c1ccco1)Nc1ccc(SC(F)F)cc1	none
O=c1c(-c2ccc(F)cc2)nc2cnc(Nc3ccccc3)nc2n1Cc1cccs1	none
COc1ccc2ncc(OC(C)=O)cc2c1	none
C=CCSc1nc2sc3c(c2c(=O)n1CC)CCc1ccccc1-3	VP16 counter inconclusive, RORg inh 10µM
O=C1c2ccccc2C(=O)c2c1oc(C(F)(F)F)c2C(=O)c1ccccc1	none
Cc1nc2ccccc2nc1N1CCCCC1	none (no result: KinaseGlo FLuc)
COc1ccc2cc(C(=O)NC3CCCCC3)c(=O)oc2c1	VP16 counter inconclusive
O=C(N/N=C/c1cn(-c2ccccc2)nc1-c1cccnc1)c1cccnc1	VP16 counter inconclusive, RORg inh 14µM
O=C(CC1S/C(=N/N=C/c2cccs2)NC1=O)Nc1ccc(Cl)c(Cl)c1 (centres undefined)	VP16 counter inconclusive
COc1c(/C=N/Nc2nc(N3CCCCC3)nc(N3CCCCC3)n2)cccc1[N+](=O)[O-]	RORg inh 0.32µM
COc1ccc2cc(-c3cc(C(=O)OCC(=O)Nc4c(C)n(C)n(-c5ccccc5)c4=O)c4ccccc4n3)ccc2c1	VP16 counter inconclusive, RORg inh 7.1µM
O=C(CC(c1ccccc1)c1ccco1)Nc1nccs1 (centres undefined)	none
OC(c1ccccc1)(c1ccccc1)C1CCN(C(=S)NCCc2ccccc2)CC1	VP16 counter inconclusive, RORg inh 12.6µM
COc1cc(OC)cc(C(=O)NCc2n[nH]c(=S)n2-c2ccccc2OC)c1	none
O=C(Nc1ccc(N2CCN(C(=O)c3ccccc3)CC2)cc1)c1cccs1	RORg inh inconclusive (no result: KinaseGlo FLuc)
Fc1ccc(-c2nnc(-c3ccc(Cl)cc3Cl)o2)cc1	VP16 counter 10µM, RORg inh 14.1µM
COCCn1c(=O)c(CCc2ccccc2)nc2cnc(N3CCN(C)CC3)nc21	none
CO[C@]12CC(COC(=O)c3cncc(Br)c3)CN(C)[C@@H]1Cc1cn(C)c3cccc2c13 (some centres undefined)	none
COc1cccc(C(=O)NCc2n[nH]c(=S)n2-c2cccc(C)c2)c1	RORg inh inconclusive
CCCCCCCN1C(Nc2ccccc2)=NC[C@@H]1Cc1ccccc1	none (no result: KinaseGlo FLuc)
COc1ccc(CC(=O)NNc2ncnc3c2cnn3-c2ccc(C)cc2)cc1OC	VP16 counter inconclusive, RORg inh 6.31µM
CN(Cc1ccccc1)C(=S)NC(=O)c1cccs1	VP16 counter 0.251µM, RORg inh 0.316µM (no result: KinaseGlo FLuc)
CCNC(=S)N/N=C/c1ccc(OCC(=O)Nc2ccc(OC)cc2)c(OC)c1	VP16 counter inconclusive, RORg inh 4.5µM
O=C(CSc1nnc(-c2ccco2)o1)c1ccc([N+](=O)[O-])cc1	VP16 counter 0.891µM, RORg inh 0.794µM (no result: KinaseGlo FLuc)
CCOc1ccc(S(=O)(=O)N(C)c2ccc(OCC(=O)Nc3nccs3)cc2)cc1	none
CC(=O)N(c1ccccc1C)C1CCCC1	none
O=C(CSc1nnc(CNC(=O)c2cccc(C(F)(F)F)c2)o1)NC1CCCCC1	none (no result: KinaseGlo FLuc)
O=C(COc1ccc(Cl)cc1)NCCSCc1ccccc1Cl	none
COc1ccccc1C/C(N)=N/OC(=O)c1cccs1	none
O=C(Nc1cccc(Cl)c1)c1cccc(N2C(=O)C3CC=CCC3C2=O)c1 (centres undefined)	none (no result: KinaseGlo FLuc)
CN(C(=O)CN1CCC(NC(=O)c2ccccc2Br)CC1)C1CCCCC1	none (no result: KinaseGlo FLuc)
C/C(CCC1CC(C)(C)OC1=O)=N\NC(N)=S (centres undefined)	none (no result: KinaseGlo FLuc)
COc1cccc(OC)c1C(=O)NC(=S)Nc1ccc2c(c1)Cc1ccccc1-2	RORg inh inconclusive
CCCNCC1C(Oc2ccc(Cl)cc2)C(=O)N1c1ccccc1C (centres undefined)	none
Oc1ccc(-c2csc(Nc3ccccn3)n2)cc1O	VP16 counter 6.31µM, RORg inh 5.62µM (no result: KinaseGlo FLuc)
COc1ccc(-c2cc(C(=O)Nc3c(C)n(C)n(-c4ccccc4)c3=O)c3ccccc3n2)cc1	none (no result: KinaseGlo FLuc)
CCN(CC)S(=O)(=O)c1ccc(O)c(NS(=O)(=O)c2ccccc2F)c1	RORg inh 10µM
C/C(=N\NC(=O)C1CCCC1)c1ccc(Cl)c(Cl)c1	none (no result: KinaseGlo FLuc)
C=CCn1c(CCC(O)COCCCCC)n[nH]c1=S (centres undefined)	RORg inh inconclusive (no result: KinaseGlo FLuc)
CCOc1ccc(OCC(=O)Nc2ccc(OC)cc2[N+](=O)[O-])cc1	none
Cc1cccc2nc(CSc3nnnn3-c3ccccc3)cn12	none
O=C(OCn1ncc(Br)c(Br)c1=O)c1ccccc1Cl	VP16 counter 5.6µM, RORg inh 6.3µM
Cc1cc(C)c(NC(=O)CO/N=C2\CCCc3nonc32)c(C)c1	none
CSc1ccccc1NC(=O)C1CC(c2ccccc2O)=NO1 (centres undefined)	VP16 counter inconclusive, RORg inh inconclusive
COc1cccc(NC(=O)N2CCN(c3nc(-c4cccc(OC)c4)cs3)CC2)c1	none (no result: KinaseGlo FLuc)
CO[C@@H]1COC(=O)C/C=C\[C@@H](C)COC(=O)[C@H](Cc2ccccc2)NC(=O)C/C=C\[C@H]1C	none (no result: KinaseGlo FLuc)
CC1=NN(C(=O)c2ccc(C)o2)C(O)(c2ccccc2)C1 (centres undefined)	VP16 counter 6.3µM, RORg inh 3.2µM
CCOC(=O)/C(C#N)=N/Nc1ccc(S(=O)(=O)N2CCc3ccccc32)cc1	RORg inh inconclusive
O=c1[nH]c(=O)n(Cc2ccccc2)c2nc(-c3cccs3)n(CCO)c12	none (no result: KinaseGlo FLuc)
CC(=O)Nc1ccc2nc(-c3ccccn3)[nH]c2c1	RORg inh 10µM, KinaseGlo FLuc 11µM
COc1ccc(/C=N/N=C2/NC(=O)C(CC(=O)NC(C)C)S2)cc1 (centres undefined)	none
Cc1nccc(-c2cc(-c3ccc(Cl)cc3Cl)no2)n1	none (no result: KinaseGlo FLuc)
COCCNC(=S)N/N=C(\C)c1ccc(OC(F)F)cc1	VP16 counter 7.94µM, RORg inh 2.24µM (no result: KinaseGlo FLuc)
C#CC(=O)N(c1cccc(OC)c1)C(C(=O)NC1CCCC1)c1cccs1 (centres undefined)	VP16 counter 5µM, RORg inh 1.6µM
O=C(N/N=C/c1cc(Br)c(Br)o1)c1cccnc1	VP16 counter inconclusive, RORg inh inconclusive

Bioassay records: PubChem BioAssay, National Center for Advancing Translational Sciences (NCATS)
